From PubChem BioAssay (NCATS)
Results filed as inconclusive are left out. Some compounds were tested as several samples or in several runs, with calls that do not always agree. Calls of active or inactive are those of the source. Unless noted, calls follow the shape of the full dose curve.

Experiments:
[1] = biological target: Peroxisome proliferator-activated receptor delta (Homo sapiens) (UniProt Q03181); assay: qHTS assay for small molecule agonists of peroxisome proliferator-activated receptor delta signaling (AID 588534);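 also: 0% = DMSO basal wells and 100% = positive control agonist at 10 µM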
Summary of the method: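 Fluorescence from CCF4 substrate cleavage by beta-lactamase reporter, read 2 hrs at RT, measured agonist activity. Compounds were tested with 18 hrs exposure at 37 C. Concentration-response data fitted to Hill equation.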

[2] = qHTS assay for small molecule antagonists of peroxisome proliferator-activated receptor delta signaling (AID 588535; active = well fitted inhibition curve with a large enough effect in the signal ratio, with a control signal flat, not every such curve was filed as active; the % refers to the signal ratio;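 as to max response: cells co-treated with a PPAR-delta agonist as stimulator during compound exposure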); settings: HEK293T PPARd-UAS-bla, beta-lactamase FRET ratio, 18 h; 460 nm channel
Summary of the method: (§1)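 Reporter: UAS-bla under PPAR-delta response element, HEK293T host. Medium: 2% charcoal/dextran FBS. Dosing: titration, 18 hrs, 37 C. Detection: CCF4, 2 hrs RT, 405 ex/460 and 530 em.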

[3] = biological target: Peroxisome proliferator-activated receptor delta (Homo sapiens) (UniProt Q03181); assay: as above
Summary of the method: as §1

[4] = biological target: Peroxisome proliferator-activated receptor gamma (Homo sapiens) (UniProt P37231); assay: qHTS assay for small molecule agonists of peroxisome proliferator-activated receptor gamma signaling (AID 588536; active = well fitted curve in the direction sought with a large enough effect in the signal ratio, with a control signal flat, not every such curve was filed as active; the % refers to the signal ratio;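 also: 0% = DMSO basal wells and 100% = rosiglitazone at 2 µM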)
Summary of the method: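 Test agents, titrated, stimulated HEK293 UAS-bla cells overnight (16 h, 37 C). Substrate CCF4 was then added for two hours at room temperature before fluorescence reading.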

[5] = biological target: Peroxisome proliferator-activated receptor gamma (Homo sapiens) (UniProt P37231); assay: qHTS assay for small molecule antagonists of peroxisome proliferator-activated receptor gamma signaling (AID 588537; active = well fitted inhibition curve with a large enough effect in the signal ratio, with a control signal flat, not every such curve was filed as active; the % refers to the signal ratio;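 also: reporter cells co-stimulated with 50 nM rosiglitazone agonist during compound treatment; % of control where 0% means no effect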)
Summary of the method: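 We seeded GeneBLAzer HEK293 reporter cells at 3000 per well, allowed 6-6.5 h attachment at 37 C, then co-treated with test compound titrations and 50 nM rosiglitazone overnight (16 h). Inhibition was quantified from 460/530 nm emission ratios.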

[6] = biological target: Vitamin D3 receptor (Homo sapiens) (UniProt P11473); assay: qHTS assay for small molecule antagonists of vitamin D receptor signaling (AID 588541);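 also: receptor activated by calcitriol during compound treatment; series mostly up to about 77 µM; % is scaled to controls: 0 for no effect and ±100 for the full control effect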
Summary of the method: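 VDR-UAS-bla HEK293T cells (2000/well, 2% charcoal-stripped FBS) were treated with titrated compounds plus 1-alpha,25-dihydroxyvitamin D3 (50 nM or 3 nM final) for 16 h at 37 C. CCF4 beta-lactamase fluorescence was read; Hill fits gave IC50.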

[7] = biological target: Vitamin D3 receptor (Homo sapiens) (UniProt P11473); assay: qHTS assay for small molecule agonists of vitamin D receptor signaling (AID 588543);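 also: 0% = DMSO basal and 100% = reference agonist control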
Summary of the method: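 VDR-UAS-bla HEK293T cells, 2000/well, 2% charcoal-stripped FBS; compound titration 16 h at 37 C; CCF4 beta-lactamase ratio read. Normalized to 50 nM 1-alpha,25-dihydroxyvitamin D3 (100%) and DMSO; Hill fit gives EC50, efficacy.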

[8] = biological target: Thyroid hormone receptor beta (Homo sapiens) (UniProt P10828); assay: qHTS assay for small molecule agonists of thyroid hormone receptor beta signaling (AID 588545);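 also: 0% = DMSO only and 100% = 10 nM T3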
Summary of the method: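 TR-UAS-bla-GripTite HEK 293 cells in medium with 2% charcoal/dextran FBS, 0.1 mM NEAA and 1 mM sodium pyruvate were treated with titrated compounds for 18 hrs at 37 C. Beta-lactamase reporter was read with CCF4 dye (ex 405, em 460/530 nm); EC50 from Hill fits.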

[9] = qHTS assay for small molecule antagonists of retinoid X receptor alpha signaling (AID 588546; active = well fitted inhibition curve with a large enough effect in the signal ratio, with a control signal flat, not every such curve was filed as active; the % refers to the signal ratio;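 also: cells stimulated with 9-cis-retinoic acid as agonist; % is scaled to controls: 0 for no effect and ±100 for the full control effect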); settings: HEK293T RXRa-UAS-bla, beta-lactamase ratio, antagonist mode; measured here: W530 green channel, cytotoxicity proxy
Summary of the method: (§2)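 Beta-lactamase reporter inhibition, read as CCF4 fluorescence ratio (ex 405, em 460/530 nm) after 2 h at RT. HEK293T UAS-bla cells, 2500/well, were stimulated with 9-cis-RA at 500 or 100 nM final alongside test compound for 18 h at 37 C.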

[10] = biological target: Retinoic acid receptor RXR-alpha (Homo sapiens) (UniProt P19793); assay: as above; settings: HEK293T RXRa-UAS-bla, beta-lactamase ratio, antagonist mode
Summary of the method: as §2

[11] = qHTS assay for environmental chemicals that activate the Aryl hydrocarbon Receptor (AhR) signaling pathway (AID 651777; active = well fitted curve in the direction sought with a large enough effect; an effect the other way counts as inactive or inconclusive; also: % of control where 0% means no effect; nearly all actives have a fitted effect of over 15% in size); settings: 1A2-DRE human hepatoma cells, luciferase, 24 h; activation: stronger effect = higher value
Summary of the method: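 Measured luciferase activity, read 30 min after One-Glo addition at room temperature, from human hepatoma cells bearing a dioxin response element–CYP1A2 promoter reporter and exposed to compound for 24 hr at 37 C.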

[12] = biological target: Peroxisome proliferator-activated receptor alpha (Homo sapiens) (UniProt Q07869); assay: qHTS assay for small molecule agonists of the peroxisome proliferator-activated receptor alpha (PPARalpha) signaling pathway (AID 651778; active = well fitted curve in the direction sought with a large enough effect; an effect the other way counts as inactive or inconclusive; also: % of control where 0% means no effect); settings: PathHunter PPARalpha complementation, chemiluminescence, 6 h; max response: stronger effect = higher value
Summary of the method: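 Cells plated at 2,000/well and held overnight at 37 C, 5% CO2, then compound added by pin tool for 6 hr; after PathHunter detection reagent and 60 min at room temperature, chemiluminescence from enzyme complementation was read.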

[13] = qHTS assay for small molecule agonists of the antioxidant response element (ARE) signaling pathway measured by Nrf2-dependant transcriptional activity (AID 720636; active = well fitted curve in the direction sought with a large enough effect in the repeat runs; an effect the other way counts as inactive or inconclusive; also: potency is read from the fitted curve at half-maximal effect;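 as to activation: HepG2 cells with an ARE-driven luciferase reporter; % of control where 0% means no effect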)
Summary of the method: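 In HepG2 cells engineered with an Nrf2-responsive luciferase gene, ARE induction was quantified as luminescence after 16 hr compound treatment at 37 C.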

[14] = qHTS assay for small molecule agonists of the antioxidant response element (ARE) signaling pathway measured by Nrf2-dependant transcriptional activity - cell viability counter screen (AID 720653; active = well fitted curve in the direction sought with a large enough effect in the repeat runs; an effect the other way counts as inactive or inconclusive; also: % is scaled to controls: 0 for no effect and ±100 for the full control effect); settings: ARE-bla HepG2 viability, CellTiter-Glo ATP luminescence, 16 h; max response: stronger effect = lower value
Summary of the method: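 ARE-bla HepG2 cells (2,000/well) rested 5 hrs at 37C/5% CO2, then exposed to compounds in DMSO for 16 hrs. Viability was read in the same wells as intracellular ATP by luminescence, 30 min at room temperature after reagent addition.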

[15] = qHTS assay for cell viability of HEK293 cells (AID 743288; active = well fitted curve in the direction sought with a large enough effect; an effect the other way counts as inactive or inconclusive; also: % is scaled to controls: 0 for no effect and ±100 for the full control effect; nearly all actives have a fitted effect of over 50% in size); settings: ATP luminescence (CellTiter-Glo), 18 h; max response: stronger effect = lower value
Summary of the method: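 Parental HEK293 cells, 2,000 per well, preincubated at least 5 h at 37 C, then exposed to compounds in DMSO for 18 h at 37 C. Viability by CellTiter-Glo ATP luminescence after 30 min at room temperature.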

[16] = biological target: Glucocorticoid receptor (Homo sapiens) (UniProt P04150); assay: qHTS assay for small molecule agonists of glucocorticoid receptor signaling (AID 588532; active = well fitted curve in the direction sought with a large enough effect in the signal ratio, with a control signal flat; the % refers to the signal ratio;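 also: 100% = dexamethasone at 0.1 µM and 0% = DMSO only wells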); settings: HeLa MMTV-bla, beta-lactamase ratio, agonist, 18 h; activation: stronger effect = higher value, percent of dexamethasone control, DMSO zero
Summary of the method: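 Titration series, up to 92 uM, applied to GRE-bla HeLa cells for 18 h at 37 C. Detection by CCF4 FRET substrate after 2 h at RT.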

[17] = biological target: Retinoic acid receptor RXR-alpha (Homo sapiens) (UniProt P19793); assay: qHTS assay for small molecule agonists of retinoid X receptor alpha signaling (AID 588544);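 also: 0% = DMSO basal wells and 100% = reference agonist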
[18] = qHTS assay for small molecule activators of the p53 signaling pathway (AID 651743; active = well fitted activation curve with a large enough effect in the signal ratio, not every such curve was filed as active; the % refers to the signal ratio; also: potency is read from the fitted curve at half-maximal effect; as to activation: series mostly up to about 92 µM; % of control where 0% means no effect); settings: HCT-116 p53RE-bla, beta-lactamase FRET ratio, 16 h; activation: stronger effect = higher value
Summary of the method: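 Cell-based beta-lactamase reporter (p53 response elements, HCT-116 background). After a 5-hour preincubation, cells received compound for 16 hours at 37 C; substrate development ran 2 hours at room temperature.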

[19] = qHTS assay for cell viability of the p53RE-bla HCT-116 cell line (AID 743292; active = well fitted curve in the direction sought with a large enough effect; an effect the other way counts as inactive or inconclusive; also: % is scaled to controls: 0 for no effect and ±100 for the full control effect; nearly all actives have a fitted effect of over 55% in size)
Summary of the method: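 Intracellular ATP of p53RE-bla HCT-116 cells measured by luciferase luminescence following 16 h compound incubation at 37 C; DMSO-only wells served as vehicle controls.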

[20] = biological target: Nuclear receptor subfamily 1 group I member 2 (Rattus norvegicus) (UniProt Q9R1A7); assay: qHTS assay for small molecule activators of the rat pregnane X receptor (rPXR) signaling pathway (AID 651751; call rule not given here; also: 0% is about no effect); settings: rPXR reporter cells, luciferase (One-Glo), 24 h
Nuclear receptor subfamily 1 group I member 2 (Rattus norvegicus), sequence (Q9R1A7 whole entry, looked up): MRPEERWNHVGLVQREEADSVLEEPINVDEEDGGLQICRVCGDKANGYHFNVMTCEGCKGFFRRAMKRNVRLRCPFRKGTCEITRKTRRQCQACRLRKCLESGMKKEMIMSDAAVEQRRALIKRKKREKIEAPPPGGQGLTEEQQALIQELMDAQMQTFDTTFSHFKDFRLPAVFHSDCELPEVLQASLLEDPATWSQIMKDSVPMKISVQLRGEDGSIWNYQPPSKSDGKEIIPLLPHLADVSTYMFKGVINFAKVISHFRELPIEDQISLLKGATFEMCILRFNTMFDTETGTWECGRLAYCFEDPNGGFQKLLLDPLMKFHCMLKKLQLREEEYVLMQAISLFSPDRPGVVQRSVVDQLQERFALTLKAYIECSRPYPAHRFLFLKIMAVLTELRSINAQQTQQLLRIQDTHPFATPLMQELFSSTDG

Thyroid hormone receptor beta (Homo sapiens), sequence (P10828 whole entry, looked up): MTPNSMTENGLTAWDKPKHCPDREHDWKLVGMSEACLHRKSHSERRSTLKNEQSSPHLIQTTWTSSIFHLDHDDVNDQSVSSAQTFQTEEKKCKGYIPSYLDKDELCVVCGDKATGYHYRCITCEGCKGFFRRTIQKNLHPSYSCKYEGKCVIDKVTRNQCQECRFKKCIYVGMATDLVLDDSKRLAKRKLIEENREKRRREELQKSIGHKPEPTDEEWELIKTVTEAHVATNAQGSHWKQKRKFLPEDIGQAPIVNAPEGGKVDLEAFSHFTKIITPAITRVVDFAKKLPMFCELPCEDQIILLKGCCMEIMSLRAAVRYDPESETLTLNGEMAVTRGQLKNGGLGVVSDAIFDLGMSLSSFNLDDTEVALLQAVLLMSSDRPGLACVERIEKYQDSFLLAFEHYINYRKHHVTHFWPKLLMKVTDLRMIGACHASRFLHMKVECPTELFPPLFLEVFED
Glucocorticoid receptor (Homo sapiens), sequence (P04150 whole entry, looked up): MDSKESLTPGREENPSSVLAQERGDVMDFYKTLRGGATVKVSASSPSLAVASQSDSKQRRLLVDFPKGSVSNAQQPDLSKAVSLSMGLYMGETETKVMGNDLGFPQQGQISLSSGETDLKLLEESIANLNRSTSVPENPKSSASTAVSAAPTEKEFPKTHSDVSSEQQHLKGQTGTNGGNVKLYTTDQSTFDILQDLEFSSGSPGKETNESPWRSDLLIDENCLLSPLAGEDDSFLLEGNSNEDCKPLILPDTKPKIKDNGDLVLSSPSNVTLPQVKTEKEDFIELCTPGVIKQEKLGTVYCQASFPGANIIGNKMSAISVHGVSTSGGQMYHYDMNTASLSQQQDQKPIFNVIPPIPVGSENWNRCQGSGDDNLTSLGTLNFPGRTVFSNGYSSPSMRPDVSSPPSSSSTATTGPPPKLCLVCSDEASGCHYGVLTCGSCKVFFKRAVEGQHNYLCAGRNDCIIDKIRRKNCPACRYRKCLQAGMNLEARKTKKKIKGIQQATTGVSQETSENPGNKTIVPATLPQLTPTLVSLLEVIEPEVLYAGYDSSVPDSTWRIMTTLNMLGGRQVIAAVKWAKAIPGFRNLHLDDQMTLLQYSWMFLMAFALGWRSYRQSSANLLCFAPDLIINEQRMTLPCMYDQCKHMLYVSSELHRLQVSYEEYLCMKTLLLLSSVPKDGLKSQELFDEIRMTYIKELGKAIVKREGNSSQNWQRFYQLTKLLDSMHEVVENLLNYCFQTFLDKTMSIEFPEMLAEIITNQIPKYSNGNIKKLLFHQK
Retinoic acid receptor RXR-alpha (Homo sapiens), sequence (P19793 whole entry, looked up): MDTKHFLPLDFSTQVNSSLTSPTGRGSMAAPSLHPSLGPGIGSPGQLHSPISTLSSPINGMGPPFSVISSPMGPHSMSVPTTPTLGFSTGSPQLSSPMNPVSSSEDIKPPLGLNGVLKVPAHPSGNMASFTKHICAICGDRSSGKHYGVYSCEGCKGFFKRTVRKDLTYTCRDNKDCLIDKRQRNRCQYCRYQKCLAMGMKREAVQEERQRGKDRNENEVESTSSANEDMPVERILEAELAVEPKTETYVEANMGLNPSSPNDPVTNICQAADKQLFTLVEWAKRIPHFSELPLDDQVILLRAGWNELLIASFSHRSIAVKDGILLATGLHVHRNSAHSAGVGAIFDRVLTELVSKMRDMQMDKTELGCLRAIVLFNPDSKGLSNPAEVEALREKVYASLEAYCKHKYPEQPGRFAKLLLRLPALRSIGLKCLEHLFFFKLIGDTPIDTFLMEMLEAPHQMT
Peroxisome proliferator-activated receptor gamma (Homo sapiens), sequence (P37231 whole entry, looked up): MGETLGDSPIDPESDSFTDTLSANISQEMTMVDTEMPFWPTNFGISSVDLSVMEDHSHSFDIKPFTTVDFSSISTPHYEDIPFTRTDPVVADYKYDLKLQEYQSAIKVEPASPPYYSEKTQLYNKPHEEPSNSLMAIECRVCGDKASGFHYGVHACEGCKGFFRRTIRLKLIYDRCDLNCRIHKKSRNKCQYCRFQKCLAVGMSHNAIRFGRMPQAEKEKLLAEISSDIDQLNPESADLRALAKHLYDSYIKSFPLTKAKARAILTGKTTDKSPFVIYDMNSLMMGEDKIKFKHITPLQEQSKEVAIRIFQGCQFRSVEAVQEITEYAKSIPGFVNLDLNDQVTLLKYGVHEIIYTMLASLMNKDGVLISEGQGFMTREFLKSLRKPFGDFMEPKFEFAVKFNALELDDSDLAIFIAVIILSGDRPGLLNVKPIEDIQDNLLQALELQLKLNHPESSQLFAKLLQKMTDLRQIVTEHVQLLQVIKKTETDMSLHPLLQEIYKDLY
Peroxisome proliferator-activated receptor delta (Homo sapiens), sequence (Q03181 whole entry, looked up): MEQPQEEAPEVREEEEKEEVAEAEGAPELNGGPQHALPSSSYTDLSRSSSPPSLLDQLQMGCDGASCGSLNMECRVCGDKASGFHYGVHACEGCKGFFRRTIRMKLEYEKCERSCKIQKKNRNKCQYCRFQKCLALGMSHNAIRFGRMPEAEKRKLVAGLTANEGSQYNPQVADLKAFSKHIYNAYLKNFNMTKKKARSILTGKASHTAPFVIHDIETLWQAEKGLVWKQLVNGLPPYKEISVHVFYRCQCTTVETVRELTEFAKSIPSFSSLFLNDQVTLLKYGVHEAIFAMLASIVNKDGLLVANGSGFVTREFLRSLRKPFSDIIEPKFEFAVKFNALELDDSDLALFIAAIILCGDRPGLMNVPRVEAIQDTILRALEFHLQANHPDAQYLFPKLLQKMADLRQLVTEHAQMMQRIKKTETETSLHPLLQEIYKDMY
Peroxisome proliferator-activated receptor alpha (Homo sapiens), sequence (Q07869 whole entry, looked up): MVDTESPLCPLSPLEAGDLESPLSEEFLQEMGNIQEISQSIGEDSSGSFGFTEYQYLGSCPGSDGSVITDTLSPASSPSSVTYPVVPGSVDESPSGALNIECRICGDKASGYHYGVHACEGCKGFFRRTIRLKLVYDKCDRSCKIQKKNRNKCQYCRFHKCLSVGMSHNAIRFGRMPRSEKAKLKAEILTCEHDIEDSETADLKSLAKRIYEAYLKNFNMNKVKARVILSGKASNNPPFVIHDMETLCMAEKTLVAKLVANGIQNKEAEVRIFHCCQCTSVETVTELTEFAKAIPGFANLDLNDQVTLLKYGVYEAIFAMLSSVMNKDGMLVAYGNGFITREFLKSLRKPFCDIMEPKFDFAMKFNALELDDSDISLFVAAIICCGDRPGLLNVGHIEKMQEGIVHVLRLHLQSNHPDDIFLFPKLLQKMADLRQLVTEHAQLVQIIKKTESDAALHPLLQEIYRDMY
Vitamin D3 receptor (Homo sapiens), sequence (P11473 whole entry, looked up): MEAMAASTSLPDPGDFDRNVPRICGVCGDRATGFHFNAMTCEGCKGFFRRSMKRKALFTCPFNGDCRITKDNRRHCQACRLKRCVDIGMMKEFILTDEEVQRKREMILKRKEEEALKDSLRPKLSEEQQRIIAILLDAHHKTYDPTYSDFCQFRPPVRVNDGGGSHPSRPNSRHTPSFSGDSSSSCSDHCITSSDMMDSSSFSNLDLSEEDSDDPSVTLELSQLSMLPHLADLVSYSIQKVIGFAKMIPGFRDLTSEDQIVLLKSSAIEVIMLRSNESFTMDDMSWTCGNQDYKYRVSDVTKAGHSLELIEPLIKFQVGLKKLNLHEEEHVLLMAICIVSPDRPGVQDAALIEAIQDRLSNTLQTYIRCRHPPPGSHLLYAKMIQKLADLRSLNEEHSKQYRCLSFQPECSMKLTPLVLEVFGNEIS

Cc1c(COC(=O)C2C(/C=C(\Cl)C(F)(F)F)C2(C)C)cccc1-c1ccccc1 (configuration not stated)
inactive: outcome [1] | Potency [3] | Potency [4] | Potency [5] | Potency [6] | outcome [7] | Potency [8] | max response [10] -11.6% | activation [11] -0.984% | max response [12] -0.35% | Potency [13] | max response [14] -14.6% | max response [15] -17.7%
11.3%: max response [2]
1.28%: max response [9]

COP(=S)(OC)Oc1c(Cl)cc(C)cc1Cl
inactive: activation [16] 2.7% | outcome [1] | Potency [3] | Potency [4] | Potency [5] | Potency [6] | Potency [17] | Potency [8] | max response [10] -12.7% | activation [18] 7.93% | max response [12] 5.67% | Potency [13] | max response [14] -1.53% | max response [15] -18.5% | Potency [19] | max response [20] 1.76%
-4.3%: max response [2]
-6.8%: max response [9]

CNC(=O)Oc1cc(C)cc(C(C)C)c1
-13.9%: max response [2]
inactive: outcome [1] | Potency [3] | Potency [4] | Potency [5] | Potency [6] | outcome [7] | Potency [17] | Potency [8] | max response [10] -3.46% | activation [11] 0.548% | max response [12] 4.47% | Potency [13] | max response [14] 3.5% | Potency [19] | max response [20] -3.71%
-5.53%: max response [9]

CNC(=O)/C=C(\C)OP(=O)(OC)OC
inactive: activation [16] -1.15% | outcome [1] | Potency [3] | Potency [4] | Potency [5] | Potency [6] | outcome [7] | Potency [17] | Potency [8] | max response [10] -15.9% | activation [11] 7.36% | max response [12] -1.97% | max response [14] -10% | max response [15] -10.5% | Potency [19] | max response [20] 0.645%
-16.8%: max response [9]
32.8%: max response [2]

CCOP(=S)(OCC)Oc1nc(Cl)n(C(C)C)n1
inactive: activation [16] 12.9% | Potency [4] | Potency [5] | Potency [6] | outcome [7] | Potency [8] | max response [10] 14.2% | max response [12] 0.789% | Potency [13] | max response [14] -6.76% | max response [15] 6.35%
10.5%: max response [9]

O=Nc1ccc(Nc2ccccc2)cc1
active: Potency [18] 50.1 µM | Potency [13] 21.7 µM
inactive: outcome [1] | Potency [5] | outcome [7] | activation [18] 19.9% | activation [11] 6.01%
